Activity calls are given as the source filed them. Unless noted, calls follow the shape of the dose curve; as a rule, active = well fitted curve in the direction sought with a large enough effect in the repeat runs; inconclusive = weak or mixed curves; inactive = no such curve, though single readings can be large; an effect the other way counts as inactive or inconclusive. Positions of bridges follow the written chain, without caps; N, C: chain ends. Non-standard residues stand in square brackets, D forms with d. Residues, ends and D or L forms follow the SMILES beside them. ξ: configuration not given here. *: point of attachment. d(aThr) = C[C@@H](O)[C@@H](N)C(=O)O; ξThr(3R) = C[C@@H](O)C(N)C(=O)O; X3 = CC[C@@H](C)CCCCC(=O)*; dDab = NCC[C@@H](N)C(=O)O
Tests used:
[1] = qHTS assay to identify small molecule antagonists of the thyroid receptor (TR) signaling pathway - cell viability counter screen (AID 743064); also: nearly all actives have a fitted effect of over 50% in size; also: potency is read from the fitted curve at half-maximal effect
How it was run: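 Same-well viability check: GH3.TRE-Luc cells stimulated with 1 nM T3 alongside test compound for 23.5 h, followed by CellTiter-Fluor fluorescence.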

[2] = qHTS assay to identify small molecule antagonists of the thyroid receptor (TR) signaling pathway (AID 743065); also: nearly all actives have a fitted effect of over 55% in size; also: potency is read from the fitted curve at half-maximal effect
How it was run: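 Antagonism measured as loss of luciferase signal in GH3 cells stably carrying a TRE-luciferase reporter, co-treated with compound and T3 (1 nM final) for 23.5 h at 37 C. Viability was read in the same well by CellTiter-Fluor.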

[3] = target: Estrogen receptor (Homo sapiens) (UniProt P03372); experiment: qHTS assay to identify small molecule agonists of the estrogen receptor alpha (ER-alpha) signaling pathway (AID 743075; calls by dose curve;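 also: HEK293 GripTite cells with ER-alpha and UAS-driven beta-lactamase reporter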; also: potency is read from the fitted curve at half-maximal effect)
Aromatase (Homo sapiens) = Aromatase (Homo sapiens) (UniProt P11511); experiment: qHTS assay to identify aromatase inhibitors (AID 743083); also: nearly all actives have a fitted effect of over 55% in size; also: potency is read from the fitted curve at half-maximal effect
[4] = target: Aryl hydrocarbon receptor (Homo sapiens) (UniProt P35869); experiment: qHTS assay to identify small molecule that activate the aryl hydrocarbon receptor (AhR) signaling pathway (AID 743085); also: nearly all actives have a fitted effect of over 15% in size; also: potency is read from the fitted curve at half-maximal effect;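 as to activation: HG2L7.5c1 human HepG2 liver cells with stably integrated DRE-driven firefly reporter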
How it was run: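 Reporter assay in engineered HepG2 line HG2L7.5c1, whose plasmid carries twenty dioxin responsive elements upstream of firefly luciferase. Treatment lasted 24 h at 37C; ONE-Glo luminescence gauged induction.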

[5] = qHTS assay to identify small molecule phospholipidosis (PLD) inducers (AID 1259344; active = well fitted curve in the direction sought with a large enough effect; inconclusive = small, poorly fitted or top-dose-only effect, or another doubt; inactive = no such curve, though single readings can be large; an effect the other way counts as inactive or inconclusive)
How it was run: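 Phospholipidosis is scored by imaging LipidTOX-stained pits in HepG2 cells exposed to compound for 24 h at 37 C; pit counts and integrated intensities per well and per cell serve as outputs.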

[6] = target: Nuclear receptor subfamily 1 group I member 2 (Rattus norvegicus) (UniProt Q9R1A7); experiment: Rat pregnane X receptor (rPXR) activation by small molecules, qHTS assay (AID 1346983); details: rPXR luciferase reporter cells, One-Glo luminescence, 24 h; max activation: active compounds read high; also: nearly all actives have a fitted effect of over 20% in size; also: potency is read from the fitted curve at half-maximal effect
How it was run: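 Luminescent readout (One-Glo luciferase, 30 min room temperature) followed 24 hr compound treatment at 37 C of rPXR cells plated 2,000 per well and preincubated 5hr; qHTS format with compounds delivered in DMSO.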

[7] = target: Nuclear receptor subfamily 1 group I member 2 (Homo sapiens) (UniProt O75469); experiment: CYP3A4 induction through human pregnane X receptor (PXR) by small molecules, qHTS assay (AID 1346984); also: nearly all actives have a fitted effect of over 40% in size; also: potency is read from the fitted curve at half-maximal effect
How it was run: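 DPX-2 reporter cells; 24h cpd, 37C; Luciferin-IPA 3uM final x3h; One-Glo 30 min RT; lumi read.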

[8] = target: Nuclear receptor subfamily 1 group I member 2 (Homo sapiens) (UniProt O75469); experiment: Human pregnane X receptor (PXR) activation by small molecules, qHTS assay (AID 1346985); also: nearly all actives have a fitted effect of over 40% in size; also: potency is read from the fitted curve at half-maximal effect
How it was run: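 DPX-2 cells (HepG2 co-transfected with a PXR response element and a CYP3A4-promoter luciferase construct) were seeded at 2,000 per well, rested 5 hr at 37C, then exposed to DMSO-dissolved compounds for 24 hr. Activation was read as luciferase luminescence.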

[9] = system: thyroid hormone receptor (rat, GH3 cells); experiment: qHTS assay to identify small molecule agonists of the thyroid receptor (TR) signaling pathway (AID 743066; calls by dose curve)
[10] = target: Estrogen receptor (Homo sapiens) (UniProt P03372); experiment: qHTS assay to identify small molecule antagonists of the estrogen receptor alpha (ER-alpha) signaling pathway (AID 743069; active = well fitted curve in the direction sought with a large enough effect in the signal ratio in the repeat runs, not every such curve was filed as active; inconclusive = weak or mixed curves, or effect the other way; inactive = no such curve, though single readings can be large or run the other way; the % refers to the signal ratio; also: potency is read from the fitted curve at half-maximal effect)
How it was run: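 ER-alpha-UAS-bla GripTite HEK293 line; 2% charcoal-stripped FBS overnight; plated, 4 hr 37C/5% CO2; cpd in DMSO + 17beta-estradiol, 18 hr 37C; LiveBLAzer B/G FRET substrate 2 hr RT; fluorescence intensity.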

[11] = qHTS assay to identify small molecule antagonists of the estrogen receptor alpha (ER-alpha) signaling pathway - cell viability counter screen (AID 743074; calls by dose curve;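 also: HEK293 cells carrying ER-alpha-UAS-bla reporter stimulated with 17beta-estradiol; nearly all actives have a fitted effect of over 45% in size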; also: potency is read from the fitted curve at half-maximal effect)
[12] = target: Estrogen receptor (Homo sapiens) (UniProt P03372); experiment: qHTS assay to identify small molecule agonists of the estrogen receptor alpha (ER-alpha) signaling pathway using the BG1 cell line (AID 743079); details: BG1Luc4E2 cells, ERE-luciferase agonist, 22 h; activation: at 70.3 µM (top of the series); also: nearly all actives have a fitted effect of over 20% in size; also: potency is read from the fitted curve at half-maximal effect
[13] = qHTS assay to identify small molecule antagonists of the estrogen receptor alpha (ER-alpha) signaling pathway using the BG1 cell line (AID 743080; calls by dose curve;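 also: BG1 cells stimulated with 17beta-estradiol alongside compound; nearly all actives have a fitted effect of over 25% in size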)
How it was run: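 Luciferase inhibition measured with ONE-Glo after 30 min at RT in BG1Luc4E2 cells given test compounds and 17beta-estradiol for 21.5 h at 37 C; CellTiter-Fluor viability read in the same wells beforehand.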

[14] = qHTS assay to identify small molecule antagonists of the estrogen receptor alpha (ER-alpha) signaling pathway using the BG1 cell line - cell viability counter screen (AID 743081);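 also: compound given together with 17beta-estradiol as the ER stimulus; nearly all actives have a fitted effect of over 45% in size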; also: potency is read from the fitted curve at half-maximal effect
[15] = qHTS assay to identify aromatase inhibitors - cell viability counter screen (AID 743084);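 also: cells stimulated with testosterone during compound exposure; nearly all actives have a fitted effect of over 55% in size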
[16] = qHTS assay to identify small molecule that activate the aryl hydrocarbon receptor (AhR) signaling pathway - cell viability counter screen (AID 743086);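 also: HepG2 liver cells carrying the AhR DRE luciferase reporter; nearly all actives have a fitted effect of over 45% in size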
How it was run: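 Cytotoxicity counter screen: CellTiter-Fluor signal (30 min, 37 C) in 4000 HepG2 cells/well carrying the DRE-luciferase reporter, following 24 h compound exposure at 37 C.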

[17] = target: Peroxisome proliferator-activated receptor gamma (Homo sapiens) (UniProt P37231); experiment: qHTS assay to identify small molecule agonists of the peroxisome proliferator-activated receptor gamma (PPARg) signaling pathway (AID 743094; active = well fitted activation curve with a large enough effect in the signal ratio in the repeat runs, not every such curve was filed as active; inconclusive = weak or mixed curves, or effect the other way; inactive = no such curve, though single readings can be large or run the other way; the % refers to the signal ratio)
How it was run: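 Stably transfected HEK293H cells (GeneBLAzer PPARg UAS-bla) were incubated with test substances for 17 h at 37C after a 5 h pre-incubation; beta-lactamase activity was then detected by FRET substrate fluorescence.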
% is scaled to controls: 0 for no effect and ±100 for the full control effect.

Sequence of Nuclear receptor subfamily 1 group I member 2 (Rattus norvegicus) (Q9R1A7 whole entry, looked up): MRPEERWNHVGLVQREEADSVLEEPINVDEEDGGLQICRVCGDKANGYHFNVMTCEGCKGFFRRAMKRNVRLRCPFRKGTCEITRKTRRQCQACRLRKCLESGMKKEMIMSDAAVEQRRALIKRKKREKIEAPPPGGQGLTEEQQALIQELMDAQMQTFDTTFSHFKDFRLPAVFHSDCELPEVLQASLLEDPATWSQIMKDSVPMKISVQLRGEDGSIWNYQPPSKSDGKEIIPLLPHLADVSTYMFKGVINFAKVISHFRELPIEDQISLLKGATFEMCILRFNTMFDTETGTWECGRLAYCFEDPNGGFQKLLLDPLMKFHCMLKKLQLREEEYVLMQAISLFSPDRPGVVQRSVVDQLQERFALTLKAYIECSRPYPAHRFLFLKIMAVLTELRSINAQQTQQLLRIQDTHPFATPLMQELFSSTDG
Sequence of Estrogen receptor (Homo sapiens) (P03372 whole entry, looked up): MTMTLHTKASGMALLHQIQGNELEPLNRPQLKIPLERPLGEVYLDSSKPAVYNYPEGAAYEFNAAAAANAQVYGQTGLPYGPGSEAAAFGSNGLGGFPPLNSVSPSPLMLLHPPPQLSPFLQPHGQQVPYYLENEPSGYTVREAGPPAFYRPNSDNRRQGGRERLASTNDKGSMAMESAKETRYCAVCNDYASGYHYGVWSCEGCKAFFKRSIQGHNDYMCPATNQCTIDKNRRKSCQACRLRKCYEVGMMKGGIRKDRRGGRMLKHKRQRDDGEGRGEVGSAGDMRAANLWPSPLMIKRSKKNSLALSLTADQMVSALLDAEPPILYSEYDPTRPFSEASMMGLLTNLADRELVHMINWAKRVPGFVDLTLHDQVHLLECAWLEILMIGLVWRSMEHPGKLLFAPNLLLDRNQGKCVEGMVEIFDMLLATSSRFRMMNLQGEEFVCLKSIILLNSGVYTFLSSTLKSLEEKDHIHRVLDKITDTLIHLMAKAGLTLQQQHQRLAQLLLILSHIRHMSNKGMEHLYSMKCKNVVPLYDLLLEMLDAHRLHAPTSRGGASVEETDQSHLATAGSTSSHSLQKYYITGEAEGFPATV
Sequence of Aryl hydrocarbon receptor (Homo sapiens) (P35869 whole entry, looked up): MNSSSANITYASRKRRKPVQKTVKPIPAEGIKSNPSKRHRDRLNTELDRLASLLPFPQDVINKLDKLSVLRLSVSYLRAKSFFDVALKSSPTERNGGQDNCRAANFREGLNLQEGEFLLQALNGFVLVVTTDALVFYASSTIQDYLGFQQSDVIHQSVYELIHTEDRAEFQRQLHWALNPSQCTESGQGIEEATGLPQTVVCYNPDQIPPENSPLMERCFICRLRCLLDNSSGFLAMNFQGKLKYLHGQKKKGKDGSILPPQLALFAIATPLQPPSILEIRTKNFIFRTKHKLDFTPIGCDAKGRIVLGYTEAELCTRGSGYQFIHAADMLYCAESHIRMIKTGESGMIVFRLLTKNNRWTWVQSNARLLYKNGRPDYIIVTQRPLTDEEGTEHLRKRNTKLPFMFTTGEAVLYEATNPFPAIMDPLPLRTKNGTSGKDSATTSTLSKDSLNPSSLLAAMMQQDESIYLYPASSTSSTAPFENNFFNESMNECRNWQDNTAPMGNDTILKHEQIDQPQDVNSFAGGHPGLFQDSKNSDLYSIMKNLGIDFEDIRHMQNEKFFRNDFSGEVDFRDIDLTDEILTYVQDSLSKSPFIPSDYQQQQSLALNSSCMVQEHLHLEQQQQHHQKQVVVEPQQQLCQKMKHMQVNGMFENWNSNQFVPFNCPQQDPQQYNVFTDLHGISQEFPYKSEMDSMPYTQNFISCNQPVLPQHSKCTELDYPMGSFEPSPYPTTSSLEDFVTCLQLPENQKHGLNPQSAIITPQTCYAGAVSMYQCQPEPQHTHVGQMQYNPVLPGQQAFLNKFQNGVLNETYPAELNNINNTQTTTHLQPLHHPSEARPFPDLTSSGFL
Sequence of Aromatase (Homo sapiens) (P11511 whole entry, looked up): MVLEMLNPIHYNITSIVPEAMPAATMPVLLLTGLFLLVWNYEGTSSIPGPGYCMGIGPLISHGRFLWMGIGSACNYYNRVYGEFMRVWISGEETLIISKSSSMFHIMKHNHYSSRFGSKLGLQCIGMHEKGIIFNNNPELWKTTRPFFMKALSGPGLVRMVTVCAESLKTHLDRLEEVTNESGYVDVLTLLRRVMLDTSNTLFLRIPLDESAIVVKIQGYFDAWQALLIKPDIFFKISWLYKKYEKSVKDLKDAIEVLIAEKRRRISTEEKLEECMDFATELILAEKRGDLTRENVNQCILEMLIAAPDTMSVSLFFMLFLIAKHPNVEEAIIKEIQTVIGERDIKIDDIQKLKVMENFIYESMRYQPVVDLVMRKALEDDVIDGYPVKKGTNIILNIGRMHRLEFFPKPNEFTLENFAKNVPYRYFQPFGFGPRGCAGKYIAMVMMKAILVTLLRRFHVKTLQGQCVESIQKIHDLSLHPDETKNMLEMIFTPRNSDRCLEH
Sequence of Peroxisome proliferator-activated receptor gamma (Homo sapiens) (P37231 whole entry, looked up): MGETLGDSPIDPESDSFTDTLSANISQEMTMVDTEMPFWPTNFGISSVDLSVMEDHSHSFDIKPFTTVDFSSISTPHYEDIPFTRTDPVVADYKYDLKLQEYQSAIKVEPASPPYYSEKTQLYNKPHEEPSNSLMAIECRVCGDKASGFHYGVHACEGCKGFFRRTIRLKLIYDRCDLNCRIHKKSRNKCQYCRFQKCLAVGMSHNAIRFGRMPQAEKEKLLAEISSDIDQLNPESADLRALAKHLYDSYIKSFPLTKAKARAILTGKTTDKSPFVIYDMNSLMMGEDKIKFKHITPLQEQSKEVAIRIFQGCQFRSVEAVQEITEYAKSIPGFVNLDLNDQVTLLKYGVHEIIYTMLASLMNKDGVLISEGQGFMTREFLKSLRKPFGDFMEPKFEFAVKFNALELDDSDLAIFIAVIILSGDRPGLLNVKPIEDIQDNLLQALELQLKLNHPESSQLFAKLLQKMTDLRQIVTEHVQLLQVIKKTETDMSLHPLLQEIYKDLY

CCCCCCCCCCCCCC[n+]1ccc(C)cc1
active: Potency [1] 7.5 µM | Potency [2] 4.73 µM | Potency (Aromatase (Homo sapiens)) 8.41 µM
inactive: Potency [3] | Potency [4] | Potency [5] | max activation [6] -19.6% | Potency [7] | Potency [8]

O=[N+]([O-])c1c(Cl)cccc1-c1c[nH]cc1Cl
active: Potency [1] 29.8 µM | Potency [2] 26.6 µM | Potency [3] 4.77 µM [inconclusive] | Potency [7] 11.2 µM | Potency [8] 14.1 µM
inactive: Potency [5] | max activation [6] 9.62%

FC(F)(F)C(F)(F)C(F)(F)C(F)(F)C(F)(F)C(F)(F)F
inactive: Potency [2] | Potency [9] | Potency [10] | Potency [11] | Potency [3] | Potency [12] | Potency [13] | Potency [14] | Potency (Aromatase (Homo sapiens)) | Potency [15] | Potency [4] | Potency [16] | Potency [17] | Potency [5] | max activation [6] -1.09% | Potency [7] | Potency [8]

CC[C@@H](C)CCCCC(=O)N[C@H](CCN)C(=O)N[C@@H](C(=O)N[C@H](CCN)C(=O)N[C@@H]1CCNC(=O)C([C@@H](C)O)NC(=O)[C@@H](CCN)NC(=O)[C@@H](CCN)NC(=O)[C@@H](CC(C)C)NC(=O)[C@@H](Cc2ccccc2)NC(=O)[C@@H](CCN)NC1=O)[C@@H](C)O (stereo partly drawn) (X3-[dDab][d(aThr)][dDab][dDab][dDab][dF][dL][dDab][dDab][ξThr(3R)]; lactam 4-C)
inactive: Potency [1] | Potency [9] | Potency [11] | Potency [14] | Potency (Aromatase (Homo sapiens)) | Potency [15] | Potency [4] | Potency [16] | Potency [17] | Potency [5] | max activation [6] -6% | Potency [7] | Potency [8]

CC(C)[C@@H](C)/C=C/[C@@H](C)[C@H]1CC[C@H]2/C(=C/C=C3\C[C@@H](O)CC[C@@H]3C)CCC[C@]12C
inactive: Potency [1] | Potency [9] | Potency [10] | Potency [11] | Potency [3] | Potency [12] | Potency [13] | Potency [14] | Potency (Aromatase (Homo sapiens)) | Potency [15] | Potency [4] | Potency [16] | Potency [17] | Potency [5] | max activation [6] -0.157% | Potency [7] | Potency [8]

CC(=O)Oc1cc(C)c(OC(C)=O)c2ccccc12
inactive: Potency [11] | Potency [3] | Potency [13] | Potency [14] | Potency [15] | Potency [16] | Potency [5] | max activation [6] 0.757% | Potency [8]
active: Potency [1] 26.6 µM | Potency [2] 23.7 µM | Potency (Aromatase (Homo sapiens)) 26.6 µM | Potency [4] 29.8 µM | Potency [7] 12.6 µM

CCN(CC)CCCC(C)Nc1cc(/C=C/c2ccccc2Cl)nc2cc(Cl)ccc12 (centres undefined)
inactive: Potency [10] | Potency [11] | Potency [3] | Potency [12] | Potency [13] | Potency [17] | Potency [5] | max activation [6] -1.25% | Potency [7]
active: Potency [1] 26.6 µM | Potency [2] 29.8 µM | Potency [4] 26.6 µM | Potency [8] 22.4 µM

c1ccc2cc(C3=NCCN3)ccc2c1
inactive: Potency [1] | Potency [9] | Potency [10] | Potency [11] | Potency [3] | Potency [12] | Potency [14] | Potency (Aromatase (Homo sapiens)) | Potency [15] | Potency [16] | Potency [17] | Potency [5] | max activation [6] -0.34% | Potency [7] | Potency [8]

C[C@H]1[C@@H](OC(=O)CCC(=O)O)O[C@@H]2OC3(C)CC[C@H]4[C@H](C)CC[C@@H]1[C@@]24OO3
active: Potency [1] 2.98 µM | Potency [2] 1.06 µM | Potency [10] 7.56 µM [inconclusive]
inactive: Potency [11] | Potency [3] | Potency [12] | Potency [13] | Potency [4] | Potency [5] | max activation [6] -13.4% | Potency [7] | Potency [8]

CC[C@@H](C(=O)O)[C@@H]1O[C@@H]([C@@H](C)[C@H](O)[C@H](C)C(=O)[C@H](CC)[C@H]2O[C@]3(C=C[C@@H](O)[C@]4(CC[C@@](C)([C@H]5CC[C@](O)(CC)[C@H](C)O5)O4)O3)[C@H](C)C[C@@H]2C)[C@@H](C)C[C@@H]1C
active: Potency [1] 0.15 µM | Potency [2] 0.0944 µM | Potency [11] 151 nM | Potency [14] 6.68 µM
inactive: Potency [3] | Potency (Aromatase (Homo sapiens)) | Potency [15] | Potency [4] | Potency [16] | Potency [5] | max activation [6] -17.2% | Potency [7] | Potency [8]

CC(C)Cc1ccc([C@@H](C)C(=O)NS(C)(=O)=O)cc1
inactive: Potency [2] | Potency [9] | Potency [10] | Potency [11] | Potency [3] | Potency [12] | Potency [13] | Potency [14] | Potency (Aromatase (Homo sapiens)) | Potency [15] | Potency [4] | Potency [16] | Potency [17] | Potency [5] | max activation [6] -2.09% | Potency [7] | Potency [8]

Cc1cccc(C)c1NC(=O)NC1=CCCN1C
inactive: Potency [1] | Potency [2] | Potency [9] | Potency [14] | Potency (Aromatase (Homo sapiens)) | Potency [15] | Potency [4] | Potency [16] | Potency [17] | Potency [5] | max activation [6] -2.14% | Potency [7] | Potency [8]

CC(=O)Nc1c(I)c(C(=O)N[C@H]2C(O)O[C@H](CO)[C@@H](O)[C@@H]2O)c(I)c(N(C)C(C)=O)c1I (some centres undefined)
inactive: Potency [1] | Potency [10] | Potency [11] | Potency [3] | Potency [12] | Potency [13] | Potency [14] | Potency (Aromatase (Homo sapiens)) | Potency [15] | Potency [4] | Potency [16] | Potency [17] | Potency [5] | max activation [6] -3.77% | Potency [7] | Potency [8]

CN(C)C(=O)CCSC(SCCC(=O)O)c1cccc(/C=C/c2ccc3ccc(Cl)cc3n2)c1 (centres undefined)
inactive: Potency [11] | Potency [3] | Potency [14] | Potency (Aromatase (Homo sapiens)) | Potency [5] | Potency [7]
active: Potency [1] 29.8 µM | Potency [2] 26.6 µM | Potency [10] 7.56 µM [inconclusive] | Potency [12] 2.37 µM | Potency [4] 1.88 µM | Potency [6] 4.47 µM | Potency [8] 8.91 µM

Reference: PubChem BioAssay (Tox21)
